Screening data (PubChem)
Pf Dd2 inh: inhibitors of Plasmodium falciparum Dd2 growth; P. falciparum Dd2 growth, SYBR Green, 72 h; Potency, µM (highest dose often 28.9 µM), hits mostly inhibitors; 4.3% of 120,000 active; AID 1347417; active = well fitted inhibition curve with a large enough effect; note: nearly all actives have a fitted effect of over 65% in size
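Readout: SYBR Green fluorescence, 485 nm excitation, 535 nm emission, after ~16 h lysis at 37C. Before that, Dd2-infected red cells (2.5% hematocrit) grew 72 h with compound, 29 uM top final concentration.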
Of the large screens only hits and unclear results are named; the others gave an inactive call. This excerpt belongs to a sample that is enriched for hits.

COCCn1c(C)cnc1CCNS(=O)(=O)c1c(C)nn(C)c1C	none
COc1ccc(C(=O)NCCn2ccn3nc(-c4ccc(C)cc4C)cc3c2=O)cc1F	none
Cc1cccc(NC(=O)C2c3ccccc3C(=O)N(CC(C)C)C23CCCC3)n1 (stereo not drawn)	Pf Dd2 inh 3.5µM
COc1ccc(CNC(=O)c2cc(-c3ccc(Br)s3)nc3ccccc23)c(OC)c1	none
CN1Cc2cccn2CC1CNC(=O)c1ccccc1 (stereo not drawn)	Pf Dd2 inh 11µM
O=c1ccc(CN2CCN(c3ccccc3F)CC2)cn1CC1CC1	none
Cn1c(C(=O)NCCN2CCOCC2)nc2nc(-c3ccccc3)c(Cl)cc21	none
COc1ccc(Nc2c(-c3ccc(N4CCOCC4)cc3)nc3ncccn23)cc1OC	none
Cc1cccc(CN(C(=O)c2ccco2)c2ccc(CC(=O)N(C)Cc3ccccc3)cc2)c1	none
O=[S+]1([O-])NC2(CCN(CC3CCCCC3)C2)CNc2ccccc21 (stereo not drawn)	none
COCC1CCCCN1C(=O)c1ccc2oc(CCc3ccccc3)nc2c1 (stereo not drawn)	none
CN(Cc1cccc2cnccc12)C(=O)c1cc(COc2ccccc2F)[nH]n1	none
O=C1c2cc(N3CCOCC3)nc(-c3ccc(F)cc3)c2CN1Cc1ccccc1	none
Cc1cc2c(cc1C)NC(CC(=O)Nc1cccc(C)c1C)C(=O)N2 (stereo not drawn)	Pf Dd2 inh 3.2µM
O=C(CC(c1ccccc1)c1ccccc1Cl)N1CCOCC1 (stereo not drawn)	none
O=C(CC1CCOCC1)Nc1ccccc1	none
CCC(C)NC(=O)C(NC(=O)c1ccc(C)cc1)C1CCN(C(=O)C(C)C)CC1 (stereo not drawn)	none
Cc1oc(C(O)c2ccccc2)nc1C(=O)N1CCC(n2c(=O)[nH]c3ccccc32)CC1 (stereo not drawn)	none
Cc1oc2c(c1C(=O)N1CCOCC1)CN(Cc1cccnc1)CC2	none
Cc1cccc(N(C)c2nc3ccc(C)cc3n3cnnc23)c1	none
COc1cccc(N2C(=O)NC(=NC3CCCCC3)C23CCN(Cc2cccn2C)CC3)c1	none
Cc1ccc(NC(=O)N2CCN(c3nnnn3-c3cccc(C(C)C)c3)CC2)cc1F	Pf Dd2 inh 11.2µM
COCCOc1ccc2c(n1)CCN(C(=O)Cc1cccc(OC)c1)C2	none
Cn1cnc(C(=O)N2CCC(N3C(=O)C(OCC4CC4)C34CCOCC4)CC2)c1 (stereo not drawn)	none
Cc1ccc(NC(=O)N2CCC(N3CC4CC(C3)[C@H]3CCCC(=O)N3C4)CC2)cc1F (stereo partly drawn)	none
COc1cccc(NC(=O)N(CCC(C)C)C2CCN(C(C)C)CC2)c1	none
CCC(Cn1nnc2ccccc2c1=O)NC(=O)Nc1ccc(C)cc1 (stereo not drawn)	none
Cc1cn2nnc(C(=O)NC3CCCCCC3)c2c(=O)[nH]1	none
O=C(c1ccccc1)N1CC(Oc2ccc(F)cc2F)C1	none
COCC(=O)N[C@@H]1CNCC[C@@H]1c1nc(C)no1	none
CCC(=O)N1CCc2cc(Br)cc(S(=O)(=O)N3CCCC(C(=O)Nc4cccc(C)c4C)C3)c21 (stereo not drawn)	Pf Dd2 inh 5.01µM
COc1ccc(CCN2CCCC(CN(C)C(=O)c3cnn(C(C)C)c3)C2)cc1 (stereo not drawn)	none
O=C1NCCCCCCN(C(=O)c2ccncc2)[C@H]2CCC[C@@H]12	none
NCCCC(=O)N1CCC2(CC1)CN(C(=O)Cc1ccccc1)CCO2	none
C[C@]1(CO)[C@H]2Cc3sc(NC(=O)c4ccc(F)cc4)nc3[C@@H](CC(=O)O)[C@]2(C)CC[C@H]1O	none
O=C(c1ccc2cc[nH]c2c1)N1C[C@@H](CO)[C@H](c2nc(C3CC3)no2)C1	none
CC1(C)CNC(=O)c2nc(CC3CCCCN3C3CCCC3)[nH]c2C1 (stereo not drawn)	none
CCOC(=O)C1(Cc2ccccc2F)CCCN(C(=O)C(=O)c2ccco2)C1 (stereo not drawn)	none
Cc1ccc(NC(=O)Cn2cc(C(=O)c3ccco3)c3ccccc32)cc1C	Pf Dd2 inh 8.91µM
COCCn1cnnc1C(C)Nc1nc(-c2cccnc2)nc2c1CNC2 (stereo not drawn)	none
COC[C@@H]1CN(C(=O)Cc2cc(C)no2)C[C@H]1c1ccncc1	none
CN(C)c1ccc(NC(=O)CN2C(=O)c3ccccc3Sc3ccc(C(=O)N4CCCC4)cc32)cc1	Pf Dd2 inh 10µM
O=C(CCc1cccc(F)c1)N1CCC(C(=O)O)(n2cccn2)CC1	none
COc1ccc(NC(=O)c2cnc3c(c2)N(C(=O)Cc2ccc(O)cc2)CCC3)cn1	none
CC(C)CCN(C1CCOCC1)C1CCN(Cc2ccc[nH]2)CC1	Pf Dd2 inh 3.2µM
COc1ccc(-c2oc3ncn4nc(COc5c(C)cccc5C)nc4c3c2-c2ccc(OC)cc2)cc1	Pf Dd2 inh 11µM
Cc1cccc(N2C(=O)CSC23C(=O)N(Cc2cccc(C(F)(F)F)c2)c2ccccc23)c1 (stereo not drawn)	Pf Dd2 inh 10µM
O=C1CCN(S(=O)(=O)c2ccccc2)CCCN(C(=O)c2ccncc2)CCN1	none
COc1cc(C2Nc3c(C)cc(C)cc3-c3cc(C)nn32)cc(OC)c1O (stereo not drawn)	none
CCC1=C(C(=O)OC)C(c2ccccc2Cl)N2C(CC(=O)N(C)Cc3ccccc3)=CSC2=N1 (stereo not drawn)	none
COc1ccc(F)cc1-c1ccc(C=O)cc1	none
CCNC(=O)N1CCC([C@H]2[C@@H](OC)C(=O)N2C(C)C)CC1	none
CNC(=O)[C@@H]1C[C@@H](n2cc(CNC(=O)Nc3ccc(C)c(Cl)c3)nn2)CN1	none
COc1ccccc1-c1ccc(CN)cc1	none
O=C1NCCCCCCN(C(=O)Nc2ccccc2F)[C@H]2CCC[C@@H]12	none
O=C1CCN(C(=O)c2cc(C3CC3)[nH]n2)CCCCCCN1	none
CCOC(=O)c1[nH]c(C)c(CCC(=O)N2CCN(c3cccc(C)c3C)CC2)c1C	Pf Dd2 inh 0.355µM
Cc1noc2c(-c3ccc(N4CCOCC4)cc3)cc(-c3ccccc3)nc12	none
Cc1cccc(-c2nc(Cn3c(=O)cc(-c4ccccc4)c4c(C)nn(C)c43)c(C)o2)c1	none
CC(C)c1noc(-c2cn(C3CCN(C(=O)c4ccc(C#N)cc4)C3)nn2)n1 (stereo not drawn)	none
COCc1nnc(NC(=O)C2c3ccccc3C(=O)N(CC(C)C)C23CCCC3)s1 (stereo not drawn)	Pf Dd2 inh 5.6µM
COc1ccc(C(=O)c2sc(Nc3cc(Cl)ccc3C)nc2N)cc1OC	none
COCCN1CCCCCC(O)c2cc(C(=O)Nc3cc(C)ccc3OC)ccc21 (stereo not drawn)	none
O=C(NC(c1ccccc1)c1ccccc1)c1cnc2c(c1)N(C(=O)Cc1ccc(O)cc1)CCC2	Pf Dd2 inh 12.6µM
CC(C)C[C@@H]1N[C@H](C(=O)N2CCCC2)Cc2c[nH]c3cccc1c23	none
COc1ccc(N2CCN(c3nc(C(=O)NCc4ccc(C)cc4)cs3)CC2)cc1	none
COCCS(=O)(=O)c1ncc(CN(C)C(C)c2ccon2)n1Cc1ccccc1 (stereo not drawn)	none
Cc1ccc(Nc2nc3c(S(=O)(=O)c4ccccc4)nnn3c3ccsc23)c(C)c1	none
CCN1c2cc(C(=O)NCc3ccc(OC)cc3)ccc2C(=O)N2CCCCCC21 (stereo not drawn)	none
CC(=O)N1CCc2c(sc3c2c(=O)n(-c2ccccc2)c(=O)n3CC(=O)Nc2cc(C)cc(C)c2)C1	none
COc1ccc2nc(C[C@@H]3C[C@@H](C(C)C)[C@H](CNC(=O)CCCC(=O)O)C=C3C)[nH]c2c1	none
NCCCCC(=O)N1CCOc2c(O)cc(-c3csc4ccccc34)cc2C1	Pf Dd2 inh 5.01µM
CCOC(=O)C1=CN(CC(=O)Nc2ccc(OCC)cc2)S(=O)(=O)N=C1C	none
Nc1c(C(=O)Nc2ccc(OC(F)(F)F)cc2)sc2nc3c(cc12)N1CCC3CC1	Pf Dd2 inh 11µM
Cc1c(Cl)cccc1-n1ncc(C(=O)N2CCN(C)CC2)c1C1CCN(C(=O)OC(C)(C)C)CC1	none
CC(=O)Nc1cccc(-c2cnc3n[nH]c(-c4sccc4C)c3n2)c1	none
COCC1CN(C(=O)CCn2nc(C)cc2C)CC12CCOCC2 (stereo not drawn)	none
CC1=C[C@@H](CNC(=O)C2CCC2)[C@H](C(C)C)C[C@H]1Cc1nc2ccc(F)cc2[nH]1	Pf Dd2 inh 11µM
C[C@H]1[C@@H]2[C@@H](O)C([C@H](C)C(=O)NCc3ccccn3)CC[C@@]2(C)CC[C@@H]1NC(=O)c1ccc(C#N)cc1 (stereo partly drawn)	Pf Dd2 inh 8.91µM
